{
  "source": "PubChem BioAssay AID1487",
  "about": "(National Center for Advancing Translational Sciences (NCATS), 2009)",
  "note": "Hit rate of the full screen: of about 200,000 compounds, about 25 (0.01%) were called active. Entries that show only a call come without a potency. Not shown: some 23% with an inconclusive outcome. Many of the other results were omitted from the sample, so actives are more common in it than they were. Unmarked numbers belong to inactive results. The call rests on the fitted dose curve; in most records, active means well fitted inhibition curve with a large enough effect in the signal ratio, with a control signal flat (not every such curve was filed as active); inconclusive means small, poorly fitted or top-dose-only effect, or effect the other way, or a change in a side signal; inactive means flat fitted curve, though single readings scatter; the % refers to the signal ratio. Potency means the concentration at half of the fitted maximal effect.",
  "data": [
    {"assay": "qHTS Assay for Modulators of Lamin A Splicing", "conditions": "HeLa LMNA splicing GFP/RFP minigene ratio, 48 h; series mostly up to 46 µM", "description": "NCGC Assay Overview: Hutchinson-Gilford Progeria Syndrome (HGPS) is a pediatric premature aging disease caused by a spontaneous mutation in the lamin A/C (LMNA) gene. The mutation activates a cryptic splice site in the LMNA pre-mRNA which results in production of a pre-lamin A protein that cannot be processed properly. The mutant protein accumulates in the nucleus and negatively affects numerous cellular functions. Correction of the splicing defect in HGPS patient cells using a targeted oligonucleotide (exo11) leads to reversal of the cellular disease phenotypes. To identify small molecule modulators of aberrant LMNA splicing, a homogenous assay was constructed in HeLa cells that used a GFP containing minigene to report on correction of aberrant splicing in lamin A and a RFP (DsRed2) to report on cell viability, uniformity and nonspecific effects on the assay signal. This assay was adapted to laser-scanning microplate cytometry (Acumen, TTP Labtech) where miniaturization of the assay to a 1,536-well plate format was possible. References: Bowen, W. P.; Wylie, P. G. Application of Laser-Scanning Fluorescence Microplate Cytometry in High Content Screening. Assay Drug Dev Technol 2006;4:209-221. Scaffidi P, Misteli T. Reversal of the cellular phenotype in the premature aging disease Hutchinson-Gilford progeria syndrome. Nat.\nNCGC Assay Protocol Summary: Reagents/Controls: Stable clones expressing DsRed2 and lamin A-EGFP were generated by Cell and Molecular Technologies in S3 HeLa cells. HeLa cells were prepared for the assay when they were 70-90% confluent. The cells were counted and resuspended in Opti-MEM I (no phenol red; Gibco), 2% FBS, 1% penicillin/ streptomycin (Gibco) at concentration of 120 cells/uL concentration. The suspension was passed through a Falcon basket filter with pore size 40um (Beckton Dickson). Control titrations: column […] 1536-well plate contained a sixteen point titration (1:2 dilutions) in duplicate of ancitabine (Sigma: A8598) beginning at 40 uM final concentration. Column 2 contained a sixteen point titration (1:2 dilutions) of cycloheximide beginning at 1.4 mM final concentration. Column 3 contained ancitabine at 40 uM and column 4 contained was the vehicle control (0.5% DMSO final concentration). Assay Steps: 5 uL of HeLa cells were plated in Aurora LoBase black clear bottom (cyclic-olefin polymer) 1536-well plates at a final density of 600 cells/well. Controls and library compounds were added with a 1536-well pin array using the Kalypsys pin-tool. The plates were then incubated for 48 hrs in a cell-culture incubator (37 °C; 5% CO2, 98% humidity). Following incubation the plates were read on the Acumen Explorer using the 488 nm laser. Data was collected on objects between 10 and 100 um in size. Cell objects were defined by a 15 um width x 10 um depth filter. The ratio of the total object intensity in PMT1 (500-530 nm emission; GFP) over PMT3 (575-640 nm emission; RFP) was calculated for analysis. Keywords: NIH Roadmap, MLSCN, MLI, MLSMR, qHTS, NCGC, lamin A, Progeria, RNA splicing.", "values": [
      {"smiles": "O=C(Nc1ccc(C(=O)OCc2cc(=O)n3nc(C4CC4)sc3n2)cc1)c1ccc(F)cc1", "ratio change, negative = inhibition": "inactive"},
      {"smiles": "Cc1c(CCNC(=O)c2ccc(C(F)(F)F)cc2)sc2nc(-c3ccc(F)cc3)nn12", "ratio change, negative = inhibition": "inactive"},
      {"smiles": "Cc1ccccc1-n1nc(SCC(=O)O)sc1=S", "ratio change, negative = inhibition": "inactive"},
      {"smiles": "COc1ccc(NS(=O)(=O)c2ccc(O)c(C(=O)OCC(=O)NC3CCCCC3)c2)cc1", "ratio change, negative = inhibition": "inactive"},
      {"smiles": "COc1ccc(S(=O)(=O)NCC2CCCN(C(=O)c3occc3C)C2)cc1", "note": "(centres undefined)", "ratio change, negative = inhibition": "inactive"},
      {"smiles": "COc1cc(NC(=O)c2cccnc2SC)cc(OC)c1", "ratio change, negative = inhibition": "inactive"},
      {"smiles": "Cc1ccc2c(c1)C1CN(C)CCC1N2C(=S)Nc1ccc(OC(F)F)cc1", "note": "(centres undefined)", "ratio change, negative = inhibition": "inactive"},
      {"smiles": "Cc1ccccc1NC(=O)NC1(C(=O)N2CCCC2)CCCCC1", "ratio change, negative = inhibition": "inactive"},
      {"smiles": "O=C(NC(=S)Nc1cccc(-c2ccc(CO)o2)c1)c1cccs1", "ratio change, negative = inhibition": "inactive"},
      {"smiles": "COc1ccccc1CN(C)c1nnnn1-c1ccccc1", "ratio change, negative = inhibition": "inactive"},
      {"smiles": "CCCN(CCC)CCCNC(=O)CNC(=O)c1nn(-c2ccc(OC)cc2)c(=O)c2ccccc12", "ratio change, negative = inhibition": "inactive"},
      {"smiles": "COc1ccc(C(=O)Nc2cccc(S(C)(=O)=O)c2)cc1", "ratio change, negative = inhibition": "inactive"},
      {"smiles": "Cc1cccc(NC(=O)c2ccc3nc(C(C)C)oc3c2)c1C", "ratio change, negative = inhibition": "inactive"},
      {"smiles": "COc1cccc(N(Cc2nnc3n2CCCCC3)C(=O)Nc2ccccc2F)c1", "ratio change, negative = inhibition": "inactive"},
      {"smiles": "Cn1c(N)c(C(=O)COC(=O)c2ccccc2NCc2ccco2)c(=O)n(C)c1=O", "ratio change, negative = inhibition": "inactive"},
      {"smiles": "COc1cccc(CN(C)CC(=O)Nc2ccccc2C(=O)Nc2ccccc2)c1", "ratio change, negative = inhibition": "inactive"},
      {"smiles": "CCOCCc1nn2c(=O)cc(COC(=O)CNC(=O)c3ccc(C(C)(C)C)cc3)nc2s1", "ratio change, negative = inhibition": "inactive"},
      {"smiles": "Cc1ccccc1OCCSc1nc2ccc(NC(=O)c3ccco3)cc2s1", "ratio change, negative = inhibition": "inactive"},
      {"smiles": "COc1cccc(NC(=O)c2ccc3nc(CCc4ccccc4)oc3c2)c1", "ratio change, negative = inhibition": "inactive"},
      {"smiles": "COc1ccccc1CNC(=O)c1ccccc1NC(=O)c1nsc2ccccc12", "ratio change, negative = inhibition": "inactive"},
      {"smiles": "CC(C)(C)n1nnnc1C(c1ccc2ncccc2c1)N1CCSCC1", "note": "(centres undefined)", "Potency": "6.31 µM (active)"},
      {"smiles": "CCc1cccc(NC(=O)CN(C)S(=O)(=O)c2ccc3[nH]c4c(c3c2)CCCC4)c1", "ratio change, negative = inhibition": "inactive"},
      {"smiles": "O=C(CN1CCSCC1)N/N=C/c1ccc(Cl)cc1", "ratio change, negative = inhibition": "-10.4% [at 9.22 µM]"},
      {"smiles": "CSc1ccc(/C=N\\NC(=O)CC(=O)NC(C)C)cc1", "ratio change, negative = inhibition": "inactive"},
      {"smiles": "COc1cc(CN(C(=O)c2ccccc2Br)c2ccccn2)cc(OC)c1OC", "ratio change, negative = inhibition": "inactive"},
      {"smiles": "CCc1ccc(NC(=O)c2nn(-c3ccc(C)cc3)c(=O)n(C)c2=O)cc1", "ratio change, negative = inhibition": "inactive"},
      {"smiles": "N#Cc1c(NC(=O)C2CC(Cl)=CCC2C(=O)O)sc2c1CCCCC2", "note": "(centres undefined)", "ratio change, negative = inhibition": "inactive"},
      {"smiles": "Cc1ccc(C)c(-n2ccnc2SCC(N)=O)c1", "ratio change, negative = inhibition": "inactive"},
      {"smiles": "C=CCn1c(CNC(=O)c2ccco2)nnc1SCC(=O)c1ccc(OC)cc1", "ratio change, negative = inhibition": "inactive"}
    ]}
  ]
}
